“And” between values parts separate entries of the source, which are not always exact repeats. Equal entries are not always repeated. Records with an inconclusive call do not appear. The source made the active and inactive calls. Unless noted, calls come from the whole dose curve; as a rule, active = well fitted curve in the direction sought with a large enough effect; inconclusive = small, poorly fitted or top-dose-only effect, or another doubt; inactive = no such curve, though single readings can be large; an effect the other way counts as inactive or inconclusive.
Tests used:
[1] = target: Cytochrome P450 3A4 (Homo sapiens) (UniProt P08684); assay: qHTS Assay for Inhibitors and Substrates of Cytochrome P450 3A4 (AID 884); note: series mostly up to about 57 µM; % is set by controls: 0 for no effect and ±100 for the full control effect; nearly all actives have a fitted effect of over 50% in size
Method in brief: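 Luminescent readout of luciferin produced by CYP3A4 (20 nM) dealkylation of Luciferin-PPXE, 25 uM (its KM). NADPH-driven reaction ran 60 min at RT after 10 min compound preincubation; data scaled to 57 uM ketoconazole as 100% inhibition.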

[2] = Cell Viability - LYMP2-010 (AID 981);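 note: cells exposed to compound for 24 hours at 37 °C; % is set by controls: 0 for no effect and ±100 for the full control effect; nearly all actives have a fitted effect of over 55% in size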
Method in brief: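 qHTS cytotoxicity, 1536-well: 2500 cells/well, 5 hr settle, 24 hr compound at 37 C, CellTiter-Glo 30 min RT, luminescence read. Decrease in ATP = toxicity; AC50 via standard Hill equation. Positive control tetraoctylammonium bromide.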

[3] = Cell Viability - LYMP2-012 (AID 982);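 note: cellular ATP by luciferase luminescence where a drop means cytotoxicity; cells exposed to compound for one day before reading; 0% = DMSO only and full loss = 92 µM tetraoctylammonium bromide; nearly all actives have a fitted effect of over 55% in size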
[4] = Cell Viability - LYMP2-016 (AID 984);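 note: cells exposed to compound for 24 hours at 37 °C; % is set by controls: 0 for no effect and ±100 for the full control effect; nearly all actives have a fitted effect of over 55% in size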
Method in brief: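 Cells were seeded at 2500 per well and rested 5 hr before a 24 hr compound exposure at 37 C. Viability was then gauged as cellular ATP by luciferase luminescence, with AC50 values fitted to the Hill equation.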

[5] = Cell Viability - LYMP2-024 (AID 988);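 note: plate controls were DMSO only for no effect and 92 µM tetraoctylammonium bromide for full effect; nearly all actives have a fitted effect of over 60% in size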
Method in brief: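 ATP-based luminescence (CellTiter-Glo, 30 min RT) after 24 h compound exposure at 37 C of 2500 lymphoblastoid cells/well; decrease in ATP taken as cytotoxicity. qHTS concentration-response fitted to standard Hill equation for AC50.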

[6] = target: Estrogen receptor (Homo sapiens) (UniProt P03372); assay: qHTS assay for small molecule antagonists of estrogen receptor alpha signaling (AID 588513; active = well fitted curve in the direction sought with a large enough effect in the signal ratio, with a control signal flat, not every such curve was filed as active; the % refers to the signal ratio; note: % is set by controls: 0 for no effect and ±100 for the full control effect)
Method in brief: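 Fluorescence from CCF4 substrate after 2 h at room temperature gave reporter activity; cells had been exposed to compound and 0.5nM 17-beta-estradiol for 18 h at 37 C. Hill-equation fitting yielded IC50 and maximal response.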

[7] = target: Estrogen receptor (Homo sapiens) (UniProt P03372); assay: qHTS assay for small molecule agonists of estrogen receptor alpha signaling (AID 588514; calls by dose curve;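 note: 0% = vehicle only and 100% = reference agonist; nearly all actives have a fitted effect of over 70% in size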)
Method in brief: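 Read-out: CCF4 fluorescence from a beta-lactamase reporter in ER-alpha-UAS-bla HEK 293 cells after 18 hrs of compound exposure at 37 C. Normalized to 20 nM 17-beta-estradiol (100%) and DMSO (0%).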

[8] = target: Glucocorticoid receptor (Homo sapiens) (UniProt P04150); assay: qHTS assay for small molecule agonists of glucocorticoid receptor signaling (AID 588532; active = well fitted curve in the direction sought with a large enough effect in the signal ratio, with a control signal flat; the % refers to the signal ratio;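 note: 100% = dexamethasone at 0.1 µM and 0% = DMSO only wells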); details: HeLa MMTV-bla, beta-lactamase ratio, agonist, 18 h; active compounds read high; percent of dexamethasone control, DMSO zero
Method in brief: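 MMTV-bla HeLa beta-lactamase reporter cells in 1% charcoal/dextran FBS medium, compounds up to 92 uM for 18 h at 37 C, CCF4 readout; normalized to 0.1 uM dexamethasone (100%), EC50 and efficacy from Hill fits.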

[9] = target: Glucocorticoid receptor (Homo sapiens) (UniProt P04150); assay: qHTS assay for small molecule antagonists of glucocorticoid receptor signaling (AID 588533; active = well fitted inhibition curve with a large enough effect in the signal ratio, with a control signal flat, not every such curve was filed as active; the % refers to the signal ratio;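 note: cells stimulated with 2 nM dexamethasone as agonist; % is set by controls: 0 for no effect and ±100 for the full control effect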)
Method in brief: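 Antagonist-mode qHTS: compound titrations added to GRE-bla HeLa cells, then dexamethasone 2 nM final; 18 h, 37 C. CCF4 FRET fluorescence normalized to dexamethasone and DMSO; IC50 from Hill fit.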

[10] = target: Peroxisome proliferator-activated receptor gamma (Homo sapiens) (UniProt P37231); assay: qHTS assay for small molecule agonists of peroxisome proliferator-activated receptor gamma signaling (AID 588536; active = well fitted curve in the direction sought with a large enough effect in the signal ratio, with a control signal flat, not every such curve was filed as active; the % refers to the signal ratio;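 note: 0% = DMSO basal wells and 100% = rosiglitazone at 2 µM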)
Method in brief: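 Using GeneBLAzer HEK293 cells, response was quantified by CCF4 fluorescence and normalized between basal DMSO (0%) and rosiglitazone 2 uM (100%); curves yielded half-maximal stimulation concentration and efficacy.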

[11] = target: Thyroid hormone receptor beta (Homo sapiens) (UniProt P10828); assay: qHTS assay for small molecule antagonists of thyroid hormone receptor beta signaling (AID 588547; active = well fitted inhibition curve with a large enough effect in the signal ratio, with a control signal flat, not every such curve was filed as active; the % refers to the signal ratio;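 note: cells stimulated with 0.4 nM T3 agonist during compound exposure; series mostly up to about 77 µM; % is set by controls: 0 for no effect and ±100 for the full control effect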); details: TR-UAS-bla HEK293, beta-lactamase ratio, antagonist mode, 18 h
Method in brief: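 TR-UAS-bla GripTite HEK293 cells in 2% charcoal/dextran FBS medium; compounds 0.59 nM to 92 uM with T3 at 0.4nM final, 18 h at 37 C. Beta-lactamase read by CCF4 fluorescence (460/530 nm); Hill fits gave IC50 and efficacy.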

[12] = qHTS assay for small molecule activators of the p53 signaling pathway (AID 651743; active = well fitted activation curve with a large enough effect in the signal ratio, not every such curve was filed as active; the % refers to the signal ratio; note: series mostly up to about 92 µM; % of control where 0% means no effect); details: HCT-116 p53RE-bla, beta-lactamase FRET ratio, 16 h; activation: active compounds read high
Method in brief: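 Reporter: beta-lactamase driven by p53 response elements, stably integrated in HCT-116 cells. Cells seeded at 4,000/well, 5 h preincubation, compound (DMSO) 16 h at 37 C; B/G FRET substrate 2 h RT; fluorescence intensity read.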

[13] = target: Tumor necrosis factor (Homo sapiens) (UniProt P01375); assay: qHTS assay to identify small molecules that stimulate Tumor Necrosis Factor-alpha (TNF-alpha) secretion (AID 651757; active = well fitted curve in the direction sought with a large enough effect in the signal ratio; the % refers to the signal ratio; note: 0% is about no effect)
Method in brief: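 THP-1 cells, 3000/well; compound 17 hrs, 37 C; add cryptate/XL665 anti-TNF-alpha antibody pair; 3 hr RT; TR-FRET (HTRF) read of secreted TNF-alpha. Quantitative HTS format.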

[14] = qHTS assay for environmental chemicals that activate the Aryl hydrocarbon Receptor (AhR) signaling pathway (AID 651777); details: 1A2-DRE human hepatoma cells, luciferase, 24 h; activation: active compounds read high; note: % of control where 0% means no effect; nearly all actives have a fitted effect of over 15% in size
Method in brief: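 Following a 24 hr incubation with test chemicals at 37 C and 5% CO2, 1A2-DRE human hepatoma cells received One-Glo reagent; after 30 min at room temperature, luciferase output reflected CYP1A2 induction via AhR.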

[15] = target: Nuclear receptor ROR-gamma (Homo sapiens) (UniProt P51449); assay: qHTS assay for small molecule antagonists of the retinoid-related orphan receptor gamma (ROR-gamma) signaling pathway (AID 651802);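 note: CHO cells with doxycycline-induced ROR-gamma expression; luciferase reporter luminescence driven by ROR response element; series mostly up to about 92 µM; % is set by controls: 0 for no effect and ±100 for the full control effect; nearly all actives have a fitted effect of over 60% in size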
Method in brief: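 Luciferase read-out: ONE-Glo luminescence after 30 min at room temperature, following 16hr doxycycline induction at 37C, 5% CO2 of CHO cells with TET-inducible ROR and RORE-LUC reporter; decreased luminescence = reduced reporter activity.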

[16] = qHTS assay for small molecule antagonists of the retinoid-related orphan receptor gamma (ROR-gamma) signaling pathway - cell viability counter screen (AID 720652; active = well fitted curve in the direction sought with a large enough effect in the repeat runs; an effect the other way counts as inactive or inconclusive;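 note: CHO reporter cells with doxycycline-induced ROR-gamma expression; series mostly up to about 92 µM; compound exposure lasted 16 hr before ATP read; % is set by controls: 0 for no effect and ±100 for the full control effect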)
Method in brief: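 CHO RORE-LUC/TET-ROR line, 1,000 cells/well, 37 C 5% CO2 5 hr; cpd or DMSO + doxycycline induction, 16 hr. CellTiter-Glo, 30 min RT, luminescence = ATP content.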

[17] = Cell Viability - LYMP2-001 (AID 921);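 note: series mostly up to about 92 µM; 0% = DMSO only and full inhibition = tetraoctylammonium bromide control wells; nearly all actives have a fitted effect of over 70% in size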
Method in brief: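 Steps: seed 2500 lymphoblastoid cells/well; 5 hr, 37 C; add compound; 24 hr, 37 C; CellTiter-Glo reagent, 30 min room temperature; read luminescence. Concentration-response modeled by Hill equation for AC50.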

[18] = MultiTox-Fluor Cytotoxicity Assay - LYMP1-001 - Live Cells (AID 947);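 note: 0% = DMSO only and full inhibition = tetraoctylammonium bromide control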
[19] = target: Retinoic acid receptor RXR-alpha (Homo sapiens) (UniProt P19793); assay: qHTS assay for small molecule agonists of retinoid X receptor alpha signaling (AID 588544; calls by dose curve;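 note: 0% = DMSO basal wells and 100% = reference agonist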)
[20] = target: Nuclear receptor subfamily 1 group I member 2 (Rattus norvegicus) (UniProt Q9R1A7); assay: qHTS assay for small molecule activators of the rat pregnane X receptor (rPXR) signaling pathway (AID 651751; call rule not given here; note: 0% is about no effect); details: rPXR reporter cells, luciferase (One-Glo), 24 h
Sequence of Nuclear receptor subfamily 1 group I member 2 (Rattus norvegicus) (Q9R1A7 whole entry, looked up): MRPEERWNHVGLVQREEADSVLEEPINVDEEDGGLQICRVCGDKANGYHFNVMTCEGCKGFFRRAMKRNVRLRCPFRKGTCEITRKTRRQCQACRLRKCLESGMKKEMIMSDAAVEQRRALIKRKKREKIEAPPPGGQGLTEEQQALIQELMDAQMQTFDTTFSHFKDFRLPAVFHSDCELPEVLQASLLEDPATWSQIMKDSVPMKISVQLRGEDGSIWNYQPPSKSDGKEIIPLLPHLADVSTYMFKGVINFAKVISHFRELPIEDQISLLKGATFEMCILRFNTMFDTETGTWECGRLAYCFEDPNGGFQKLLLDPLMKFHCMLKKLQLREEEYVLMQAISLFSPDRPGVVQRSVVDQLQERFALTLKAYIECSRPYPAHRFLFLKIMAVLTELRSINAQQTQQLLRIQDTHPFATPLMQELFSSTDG

Sequence of Thyroid hormone receptor beta (Homo sapiens) (P10828 whole entry, looked up): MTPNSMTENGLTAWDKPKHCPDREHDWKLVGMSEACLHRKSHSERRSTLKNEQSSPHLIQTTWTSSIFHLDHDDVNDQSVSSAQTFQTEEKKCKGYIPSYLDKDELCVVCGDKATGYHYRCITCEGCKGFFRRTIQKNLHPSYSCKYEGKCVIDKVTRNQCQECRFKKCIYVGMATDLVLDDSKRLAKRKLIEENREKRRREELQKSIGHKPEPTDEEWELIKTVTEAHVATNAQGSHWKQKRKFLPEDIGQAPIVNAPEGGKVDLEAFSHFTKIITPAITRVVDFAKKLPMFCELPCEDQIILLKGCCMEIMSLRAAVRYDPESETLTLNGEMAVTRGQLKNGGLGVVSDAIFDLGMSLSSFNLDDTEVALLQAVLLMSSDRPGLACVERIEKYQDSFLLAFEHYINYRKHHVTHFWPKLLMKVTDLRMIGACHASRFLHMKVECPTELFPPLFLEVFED
Sequence of Retinoic acid receptor RXR-alpha (Homo sapiens) (P19793 whole entry, looked up): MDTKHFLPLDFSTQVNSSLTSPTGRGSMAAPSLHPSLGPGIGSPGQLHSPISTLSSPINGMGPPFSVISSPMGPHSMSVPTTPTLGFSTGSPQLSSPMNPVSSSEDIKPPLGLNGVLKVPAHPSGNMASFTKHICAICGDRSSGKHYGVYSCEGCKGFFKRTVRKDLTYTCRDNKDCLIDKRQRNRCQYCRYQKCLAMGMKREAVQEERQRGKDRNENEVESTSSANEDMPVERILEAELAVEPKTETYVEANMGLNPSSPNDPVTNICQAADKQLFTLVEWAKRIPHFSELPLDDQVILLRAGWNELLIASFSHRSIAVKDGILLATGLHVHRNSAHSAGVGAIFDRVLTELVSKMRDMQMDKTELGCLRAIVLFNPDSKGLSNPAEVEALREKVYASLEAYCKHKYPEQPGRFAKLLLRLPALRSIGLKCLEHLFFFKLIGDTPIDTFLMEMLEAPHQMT
Sequence of Estrogen receptor (Homo sapiens) (P03372 whole entry, looked up): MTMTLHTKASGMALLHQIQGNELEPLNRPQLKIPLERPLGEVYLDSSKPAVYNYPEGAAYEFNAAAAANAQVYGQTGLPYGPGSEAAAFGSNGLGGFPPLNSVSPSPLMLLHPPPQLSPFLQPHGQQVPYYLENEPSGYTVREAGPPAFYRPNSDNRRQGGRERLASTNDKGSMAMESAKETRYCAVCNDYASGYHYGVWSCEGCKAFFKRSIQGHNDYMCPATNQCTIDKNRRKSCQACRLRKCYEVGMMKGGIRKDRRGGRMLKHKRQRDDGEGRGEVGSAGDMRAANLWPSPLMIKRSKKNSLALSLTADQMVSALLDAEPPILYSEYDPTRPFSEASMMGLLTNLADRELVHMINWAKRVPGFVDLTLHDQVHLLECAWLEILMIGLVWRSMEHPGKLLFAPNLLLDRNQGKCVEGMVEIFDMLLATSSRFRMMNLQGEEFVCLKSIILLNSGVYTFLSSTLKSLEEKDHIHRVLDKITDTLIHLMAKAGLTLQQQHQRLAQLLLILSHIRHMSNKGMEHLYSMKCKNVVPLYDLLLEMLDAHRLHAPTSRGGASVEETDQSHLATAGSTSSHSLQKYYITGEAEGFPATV
Sequence of Cytochrome P450 3A4 (Homo sapiens) (P08684 whole entry, looked up): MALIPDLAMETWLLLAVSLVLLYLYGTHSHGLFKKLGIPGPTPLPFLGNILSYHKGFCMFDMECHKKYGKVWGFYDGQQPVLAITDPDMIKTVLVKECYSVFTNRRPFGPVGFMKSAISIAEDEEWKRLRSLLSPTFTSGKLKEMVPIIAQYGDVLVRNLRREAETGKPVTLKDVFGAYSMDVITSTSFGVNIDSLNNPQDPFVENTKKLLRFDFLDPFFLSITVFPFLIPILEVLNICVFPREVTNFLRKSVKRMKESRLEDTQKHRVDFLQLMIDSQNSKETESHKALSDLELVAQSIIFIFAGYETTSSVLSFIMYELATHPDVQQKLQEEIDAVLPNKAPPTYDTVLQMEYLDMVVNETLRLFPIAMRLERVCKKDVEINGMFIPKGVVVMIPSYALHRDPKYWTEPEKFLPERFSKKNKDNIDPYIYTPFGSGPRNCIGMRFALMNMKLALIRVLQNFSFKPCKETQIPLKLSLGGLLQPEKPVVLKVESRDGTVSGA
Sequence of Tumor necrosis factor (Homo sapiens) (P01375 whole entry, looked up): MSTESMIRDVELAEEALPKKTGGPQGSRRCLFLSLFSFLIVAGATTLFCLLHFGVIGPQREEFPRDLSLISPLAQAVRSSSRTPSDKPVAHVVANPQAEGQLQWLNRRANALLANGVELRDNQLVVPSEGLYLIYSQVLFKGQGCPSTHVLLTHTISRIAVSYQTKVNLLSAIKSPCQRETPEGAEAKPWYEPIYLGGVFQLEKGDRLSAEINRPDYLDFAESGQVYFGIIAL
Sequence of Peroxisome proliferator-activated receptor gamma (Homo sapiens) (P37231 whole entry, looked up): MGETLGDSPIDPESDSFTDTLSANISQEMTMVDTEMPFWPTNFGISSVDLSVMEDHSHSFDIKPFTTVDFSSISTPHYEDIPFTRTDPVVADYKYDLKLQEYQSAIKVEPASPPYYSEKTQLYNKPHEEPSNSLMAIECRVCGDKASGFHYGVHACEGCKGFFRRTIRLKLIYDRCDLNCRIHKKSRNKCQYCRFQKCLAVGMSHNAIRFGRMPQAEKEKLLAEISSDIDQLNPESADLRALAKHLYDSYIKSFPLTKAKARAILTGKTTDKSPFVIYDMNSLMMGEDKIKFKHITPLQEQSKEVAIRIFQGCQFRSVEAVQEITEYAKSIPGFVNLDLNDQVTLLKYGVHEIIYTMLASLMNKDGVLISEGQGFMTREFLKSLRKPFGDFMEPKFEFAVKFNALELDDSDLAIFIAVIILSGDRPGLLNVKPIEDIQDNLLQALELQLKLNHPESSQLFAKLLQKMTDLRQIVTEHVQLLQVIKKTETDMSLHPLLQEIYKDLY
Sequence of Nuclear receptor ROR-gamma (Homo sapiens) (P51449 whole entry, looked up): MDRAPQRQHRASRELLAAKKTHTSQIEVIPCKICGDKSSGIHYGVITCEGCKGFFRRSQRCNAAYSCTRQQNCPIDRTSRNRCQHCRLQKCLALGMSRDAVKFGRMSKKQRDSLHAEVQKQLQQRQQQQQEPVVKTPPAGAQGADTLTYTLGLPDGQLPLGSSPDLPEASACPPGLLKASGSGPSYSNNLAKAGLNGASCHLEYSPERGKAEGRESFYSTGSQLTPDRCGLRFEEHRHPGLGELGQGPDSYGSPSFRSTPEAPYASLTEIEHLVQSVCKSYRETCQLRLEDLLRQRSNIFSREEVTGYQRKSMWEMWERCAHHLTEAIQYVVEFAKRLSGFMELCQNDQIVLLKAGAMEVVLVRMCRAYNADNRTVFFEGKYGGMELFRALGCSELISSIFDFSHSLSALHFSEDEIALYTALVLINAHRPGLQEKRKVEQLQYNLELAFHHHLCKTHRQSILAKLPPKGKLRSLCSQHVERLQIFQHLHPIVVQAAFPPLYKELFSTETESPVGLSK
Sequence of Glucocorticoid receptor (Homo sapiens) (P04150 whole entry, looked up): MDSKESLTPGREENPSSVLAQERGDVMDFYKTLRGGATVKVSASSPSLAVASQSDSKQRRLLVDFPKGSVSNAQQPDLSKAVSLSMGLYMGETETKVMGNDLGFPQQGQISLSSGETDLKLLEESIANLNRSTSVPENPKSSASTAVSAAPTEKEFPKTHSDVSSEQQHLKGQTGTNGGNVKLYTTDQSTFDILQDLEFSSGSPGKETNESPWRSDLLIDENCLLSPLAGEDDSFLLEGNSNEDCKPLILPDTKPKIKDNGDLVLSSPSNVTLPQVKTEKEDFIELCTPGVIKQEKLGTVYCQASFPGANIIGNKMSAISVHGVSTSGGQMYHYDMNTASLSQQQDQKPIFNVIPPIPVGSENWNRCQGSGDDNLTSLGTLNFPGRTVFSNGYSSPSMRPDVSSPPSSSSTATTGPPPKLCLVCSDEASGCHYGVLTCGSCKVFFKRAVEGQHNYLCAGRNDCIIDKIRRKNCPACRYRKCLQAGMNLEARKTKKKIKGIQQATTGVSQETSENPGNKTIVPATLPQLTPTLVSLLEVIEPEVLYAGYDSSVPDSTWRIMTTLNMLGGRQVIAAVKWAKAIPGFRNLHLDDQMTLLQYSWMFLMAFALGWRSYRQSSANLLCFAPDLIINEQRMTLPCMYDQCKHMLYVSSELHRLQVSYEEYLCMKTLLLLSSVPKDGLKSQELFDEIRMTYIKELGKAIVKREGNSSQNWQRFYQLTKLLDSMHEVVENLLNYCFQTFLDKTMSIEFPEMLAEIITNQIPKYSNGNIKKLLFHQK

c1ccc(-c2ccccc2)cc1
inactive: Potency [1] | Potency [2] | Potency [3] | Potency [4] | Potency [5] | Potency [6] | Potency [7] | activation [8] -0.478% and -3.49% | Potency [9] | outcome [10] | activity change % (negative = inhibition) [11] -3.07% and -0.354% | activation [12] 2.71% and -2.97% | outcome [13] | activation [14] -0.623% and 2.83% | Potency [15] | Potency [16]

O=C(Cl)C(Cl)(Cl)Cl
inactive: Potency [1] | Potency [17] | Potency [18] | Potency [2] | Potency [3] | Potency [4] | Potency [5] | Potency [6] | Potency [7] | activation [8] -1.29% | Potency [9] | outcome [10] | Potency [19] | activity change % (negative = inhibition) [11] -5.79% | activation [12] -0.85% | outcome [13] | activation [14] 0.0046% | Potency [15] | Potency [16] | max response [20] -0.469%

CCCSC(=O)Cl
inactive: Potency [1] | Potency [17] | Potency [18] | Potency [2] | Potency [3] | Potency [4] | Potency [5] | Potency [6] | Potency [7] | activation [8] 2.44% | Potency [9] | outcome [10] | Potency [19] | activity change % (negative = inhibition) [11] -14.3% | activation [12] -3.85% | outcome [13] | activation [14] -0.385% | Potency [15] | Potency [16] | max response [20] -3.99%

C1CCC2CCCCC2C1 (stereo not drawn)
inactive: Potency [1] | Potency [17] | Potency [18] | Potency [2] | Potency [3] | Potency [4] | Potency [5] | Potency [6] | Potency [7] | activation [8] 11.1% | Potency [9] | outcome [10] | Potency [19] | activity change % (negative = inhibition) [11] 10.1% | activation [12] -0.562% | outcome [13] | activation [14] -0.339% | Potency [15] | Potency [16] | max response [20] 1.72%

Cc1cccc([N+](=O)[O-])c1
inactive: Potency [1] | Potency [17] | Potency [18] | Potency [2] | Potency [3] | Potency [4] | Potency [5] | Potency [6] | Potency [7] | activation [8] 4.17% and -5.85% | Potency [9] | outcome [10] | Potency [19] | activation [12] -0.671% | outcome [13] | activation [14] -1.15% and 1.37% | Potency [16]

From PubChem BioAssay (NCATS)
